Results filed as inconclusive are left out. Calls of active or inactive are those of the source. The call rests on the fitted dose curve; in most records, active means well fitted curve in the direction sought with a large enough effect; inconclusive means small, poorly fitted or top-dose-only effect, or another doubt; inactive means no such curve, though single readings can be large; an effect the other way counts as inactive or inconclusive.
Experiments:
[1] = biological target: Rap guanine nucleotide exchange factor 3 (Homo sapiens) (UniProt O95398); assay: Confirmatory qHTS for antagonist of cAMP-regulated guanine nucleotide exchange factor 3 (EPAC1) (AID 1645880); settings: EPAC1 Rap1B-BODIPY-GDP exchange, fluorescence; series mostly up to 115 µM; further: nearly all actives have a fitted effect of over 55% in size; further: potency means the concentration at half of the fitted maximal effect
Chain of Rap guanine nucleotide exchange factor 3 (Homo sapiens) (O95398 whole entry, looked up): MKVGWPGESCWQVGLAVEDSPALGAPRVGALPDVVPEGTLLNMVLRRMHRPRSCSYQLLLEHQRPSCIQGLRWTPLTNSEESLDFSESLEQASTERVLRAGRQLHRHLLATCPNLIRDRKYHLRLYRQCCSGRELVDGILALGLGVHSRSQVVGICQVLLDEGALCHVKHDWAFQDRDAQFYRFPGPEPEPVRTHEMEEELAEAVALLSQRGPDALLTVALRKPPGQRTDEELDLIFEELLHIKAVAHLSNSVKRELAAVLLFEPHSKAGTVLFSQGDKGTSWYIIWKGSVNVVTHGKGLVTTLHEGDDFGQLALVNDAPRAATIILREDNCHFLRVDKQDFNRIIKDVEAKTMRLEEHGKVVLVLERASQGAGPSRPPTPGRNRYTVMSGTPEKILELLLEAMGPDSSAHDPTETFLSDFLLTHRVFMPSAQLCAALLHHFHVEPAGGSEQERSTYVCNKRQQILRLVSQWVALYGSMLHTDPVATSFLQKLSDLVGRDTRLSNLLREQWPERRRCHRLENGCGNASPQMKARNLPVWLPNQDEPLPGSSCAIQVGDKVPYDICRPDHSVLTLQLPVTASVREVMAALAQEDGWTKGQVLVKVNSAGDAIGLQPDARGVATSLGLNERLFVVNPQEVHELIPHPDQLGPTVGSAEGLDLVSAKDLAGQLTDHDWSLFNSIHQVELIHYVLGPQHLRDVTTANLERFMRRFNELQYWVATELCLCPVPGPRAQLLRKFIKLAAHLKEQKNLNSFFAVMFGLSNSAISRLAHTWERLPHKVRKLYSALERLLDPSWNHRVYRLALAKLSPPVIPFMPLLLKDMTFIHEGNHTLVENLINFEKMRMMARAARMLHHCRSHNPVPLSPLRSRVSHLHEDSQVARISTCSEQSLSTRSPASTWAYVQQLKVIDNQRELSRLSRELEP
Method in brief: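 Released BODIPY-GDP fluoresces less than Rap1-bound BODIPY-GDP; the signal is followed at 480/540 nm at 5-min intervals over 30 min, after 5 min at room temperature. Reactions contain 100 nM EPAC1, 250 nM RAP1B-BODIPY-GDP and 50 uM GDP; results are normalized to ATA and DMSO.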

[2] = biological target: Rap guanine nucleotide exchange factor 3 (Homo sapiens) (UniProt O95398); assay: Confirmatory qHTS for agonist of cAMP-regulated guanine nucleotide exchange factor 3 (EPAC1) (AID 1645881); settings: EPAC1 Rap1B BODIPY-GDP exchange fluorescence; series mostly up to 154 µM; further: nearly all actives have a fitted effect of over 75% in size; further: potency means the concentration at half of the fitted maximal effect;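 on activation: EPAC1 catalysed release of BODIPY-GDP from Rap1B seen as fluorescence loss; 100% = effect of cAMP agonist control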
[3] = biological target: Rap guanine nucleotide exchange factor 4 (Homo sapiens) (UniProt Q8WZA2); assay: Confirmatory qHTS for agonist of cAMP-regulated guanine nucleotide exchange factor 4 (EPAC2) (AID 1645884); settings: EPAC2 GEF activity, Rap1B-BODIPY-GDP fluorescence; series mostly up to 154 µM;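 further: nucleotide exchange releases bodipy-GDP from Rap1 and this lowers its fluorescence; nearly all actives have a fitted effect of over 65% in size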; further: potency means the concentration at half of the fitted maximal effect; on activation: on the % scale 0 is the no-effect control and ±100 the full control effect
Chain of Rap guanine nucleotide exchange factor 4 (Homo sapiens) (Q8WZA2 whole entry, looked up): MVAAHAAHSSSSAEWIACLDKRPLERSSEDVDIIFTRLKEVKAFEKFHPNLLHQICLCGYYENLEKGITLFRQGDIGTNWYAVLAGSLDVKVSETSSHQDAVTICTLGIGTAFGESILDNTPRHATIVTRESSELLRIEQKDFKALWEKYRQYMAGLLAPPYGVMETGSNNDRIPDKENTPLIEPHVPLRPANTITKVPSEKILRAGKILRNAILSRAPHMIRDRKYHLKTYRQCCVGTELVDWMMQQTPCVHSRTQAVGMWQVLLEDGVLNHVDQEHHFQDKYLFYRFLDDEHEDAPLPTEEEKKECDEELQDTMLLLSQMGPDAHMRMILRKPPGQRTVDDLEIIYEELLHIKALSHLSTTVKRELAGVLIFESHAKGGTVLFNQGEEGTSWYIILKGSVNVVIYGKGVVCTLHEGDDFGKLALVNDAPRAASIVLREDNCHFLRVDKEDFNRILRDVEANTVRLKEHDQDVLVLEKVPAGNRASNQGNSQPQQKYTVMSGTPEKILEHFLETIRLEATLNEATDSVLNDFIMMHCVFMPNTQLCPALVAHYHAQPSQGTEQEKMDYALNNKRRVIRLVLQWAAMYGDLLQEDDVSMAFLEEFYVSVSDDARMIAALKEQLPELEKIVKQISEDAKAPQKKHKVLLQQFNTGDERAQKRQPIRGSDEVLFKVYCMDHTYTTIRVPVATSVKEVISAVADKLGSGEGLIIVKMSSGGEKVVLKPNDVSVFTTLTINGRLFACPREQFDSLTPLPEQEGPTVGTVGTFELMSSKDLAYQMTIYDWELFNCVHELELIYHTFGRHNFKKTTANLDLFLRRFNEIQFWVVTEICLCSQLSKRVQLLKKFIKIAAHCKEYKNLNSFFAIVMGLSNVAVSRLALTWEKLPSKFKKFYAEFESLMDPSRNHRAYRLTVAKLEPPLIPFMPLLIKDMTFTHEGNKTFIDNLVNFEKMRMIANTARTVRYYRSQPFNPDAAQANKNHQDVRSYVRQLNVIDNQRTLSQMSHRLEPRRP

[4] = biological target: Rap guanine nucleotide exchange factor 4 (Homo sapiens) (UniProt Q8WZA2); assay: Confirmatory qHTS for antagonist of cAMP-regulated guanine nucleotide exchange factor 4 (EPAC2) (AID 1645885); settings: EPAC2 Rap1B-BODIPY-GDP exchange fluorescence, biochemical; series mostly up to 12.7 µM; further: nearly all actives have a fitted effect of over 25% in size; further: potency means the concentration at half of the fitted maximal effect; on activity change, negative = inhibition: on the % scale 0 is the no-effect control and ±100 the full control effect
[5] = biological target: Rap guanine nucleotide exchange factor 3 (Homo sapiens) (UniProt O95398); assay: Counterscreen qHTS for antagonist of cAMP-regulated guanine nucleotide exchange factor 3 (EPAC1) (AID 1645888); settings: Rap1B-BODIPY-GDP nucleotide exchange, fluorescence; series mostly up to 154 µM; further: % of control where 0% means no effect
Method in brief: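 Measured: fluorescence of BODIPY-GDP bound to Rap1B, which falls as exchange proceeds. Conditions include 50 uM competing GDP, 5 and 30 min reads, and a later cAMP challenge for antagonist detection.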

Cc1cc(C)cc(NC(=O)N2CCC(CN3CCc4ccccc4C3)CC2)c1
inactive: Potency [1] | Potency [2] | Potency [3] | Potency [4] | Potency [5]

Cc1ccc(C)c(-c2ccc(=O)n(Cc3cccc(Br)c3)n2)c1
inactive: Potency [1] | Potency [2] | Potency [3] | Potency [5]
active: Potency [4] 19 µM

COc1cccc(Cn2c(=O)cc(C)c3c(C)nn(C)c32)c1
inactive: Potency [1] | Potency [2] | Potency [3] | Potency [4] | Potency [5]

CCN(CCNC(=O)C1CCN(S(=O)(=O)c2cccc3cccnc23)CC1)c1ccccc1
inactive: Potency [1] | Potency [2] | Potency [3] | Potency [4] | Potency [5]

Nc1ccc2c3c(cccc13)-c1ccccc1-2
active: Potency [2] 100 µM | Potency [3] 100 µM
inactive: Potency [1] | Potency [4] | Potency [5]

Cc1c(Cl)ccc2c(C(=O)O)cc(-c3ccccc3)nc12
inactive: Potency [1] | Potency [2] | activation [3] 9.62% [at 17.1 µM, percent relative to cAMP agonist control] | Potency [4] | activity change, negative = inhibition [5] 5.51% [at 30.8 µM]

CC1(C(=O)NS(=O)(=O)c2cccs2)CCN1C(=O)C1(c2ccc(Cl)cc2)CCC1 (stereo not given)
inactive: Potency [2] | activation [3] 1.54% [at 17.1 µM, percent relative to cAMP agonist control] | Potency [4] | activity change, negative = inhibition [5] -14.6% [at 30.8 µM]
active: Potency [1] 15.8 µM

Cc1nn(CSc2c(F)c(F)c(F)c(F)c2F)c(C)c1[N+](=O)[O-]
inactive: Potency [1] | Potency [2] | activation [3] 0.798% [at 17.1 µM, percent relative to cAMP agonist control] | Potency [4] | activity change, negative = inhibition [5] -18.4% [at 30.8 µM]

Oc1ccc(N=Cc2c(O)ccc3ccccc23)cc1
inactive: Potency [1] | Potency [2] | activation [3] 11.7% [at 17.1 µM, percent relative to cAMP agonist control] | Potency [4] | activity change, negative = inhibition [5] -17% [at 30.8 µM]

Cc1ccc(CNC(=O)COc2ccccc2-c2ccccc2)cc1
inactive: Potency [1] | Potency [2] | activation [3] 2.73% [at 17.1 µM, percent relative to cAMP agonist control] | Potency [4] | activity change, negative = inhibition [5] 0.587% [at 30.8 µM]

Cc1ccc(NC(=O)c2ccc(Cl)c(S(=O)(=O)N3CCc4ccccc43)c2)nc1
inactive: Potency [1] | Potency [2] | Potency [3] | Potency [4] | Potency [5]

NC(=O)c1cc2ccc(O)cc2oc1=NCc1ccccc1
inactive: Potency [1] | Potency [4] | Potency [5]
active: Potency [2] 112 µM | Potency [3] 112 µM

COc1ccc(S(=O)(=O)N2CCC[C@H]2C(=O)N2CCC[C@H]2C(=O)NCc2ccccc2)cc1C
inactive: Potency [1] | Potency [2] | activation [3] 4.41% [at 17.1 µM, percent relative to cAMP agonist control] | Potency [4] | activity change, negative = inhibition [5] -5.32% [at 30.8 µM]

O=C1NC(=Nc2ccccc2Cl)S/C1=C\c1cc([N+](=O)[O-])ccc1O
active: Potency [1] 53.6 µM | Potency [4] 26.9 µM
inactive: Potency [2] | Potency [3] | Potency [5]

CCCn1c(CN2CCN(C(=O)c3ccco3)CC2)nc2c1c(=O)n(C)c(=O)n2C
active: Potency [4] 10.7 µM
inactive: Potency [1] | Potency [2] | Potency [3] | Potency [5]

Clc1cccc(Cl)c1C1Nc2cccc3cccc(c23)N1
inactive: Potency [1] | Potency [2] | Potency [3] | Potency [4] | Potency [5]

CCCCCNC(=O)C(c1cc2ccccc2o1)n1c(=O)c(-c2ccco2)nc2ccccc21 (stereo not given)
active: Potency [1] 16.9 µM | Potency [4] 10.7 µM
inactive: Potency [2] | Potency [3] | Potency [5]

O=C1CNC(=O)c2c(nc3n2CCC3)N1
inactive: Potency [1] | Potency [2] | Potency [3] | Potency [4] | Potency [5]

CCOC(=O)N1CCN(c2ccc(S(=O)(=O)N(Cc3ccccc3)Cc3ccccc3)cn2)CC1
inactive: Potency [1] | Potency [2] | Potency [3] | Potency [4] | Potency [5]

COc1cccc(C2=NN(C(=O)c3ccco3)C(O)(C(F)(F)F)C2)c1 (stereo not given)
inactive: Potency [1] | Potency [2] | activation [3] 1.71% [at 17.1 µM, percent relative to cAMP agonist control] | Potency [4] | activity change, negative = inhibition [5] -10.8% [at 30.8 µM]

Oc1ccc(NCc2ccccc2OCc2ccc(Cl)cc2)cc1
inactive: Potency [2] | Potency [3] | Potency [4] | Potency [5]
active: Potency [1] 75.7 µM

O=C1S/C(=C\c2ccc(N3CCOCC3)o2)C(=O)N1c1ccccc1
inactive: Potency [1] | Potency [2] | Potency [3] | Potency [4] | Potency [5]
